The values that follow come from PubChem BioAssay AID2599 (Sanford-Burnham Center for Chemical Genomics, 2010).

Hit rate of the full screen: of about 330,000 compounds, about 5,800 (1.8%) were called active. The list comes from a sample in which actives are over-represented; it also holds similar structures and randomly drawn compounds. Values without a mark were called inactive.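 The calls were made as follows: active = inhibition above about 50% at the single tested dose (limit read from the data); inactive = the rest.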

The target in this test is Sentrin-specific protease 6 (Homo sapiens) (UniProt Q9GZR1). The test can be described thus: SENP6 protease inhibitors, primary screen, biochemical, luminescence, uHTS (AID 2599).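 Also: plate controls were DMSO wells with enzyme for no effect and DMSO wells lacking enzyme for full effect.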 The note with it: Recombinant SENP6 catalytic domain, aminoluciferin luminescence; at 10 µM; hits give high values.
Chain of Sentrin-specific protease 6 (Homo sapiens) (Q9GZR1 628-1112 limits assumed): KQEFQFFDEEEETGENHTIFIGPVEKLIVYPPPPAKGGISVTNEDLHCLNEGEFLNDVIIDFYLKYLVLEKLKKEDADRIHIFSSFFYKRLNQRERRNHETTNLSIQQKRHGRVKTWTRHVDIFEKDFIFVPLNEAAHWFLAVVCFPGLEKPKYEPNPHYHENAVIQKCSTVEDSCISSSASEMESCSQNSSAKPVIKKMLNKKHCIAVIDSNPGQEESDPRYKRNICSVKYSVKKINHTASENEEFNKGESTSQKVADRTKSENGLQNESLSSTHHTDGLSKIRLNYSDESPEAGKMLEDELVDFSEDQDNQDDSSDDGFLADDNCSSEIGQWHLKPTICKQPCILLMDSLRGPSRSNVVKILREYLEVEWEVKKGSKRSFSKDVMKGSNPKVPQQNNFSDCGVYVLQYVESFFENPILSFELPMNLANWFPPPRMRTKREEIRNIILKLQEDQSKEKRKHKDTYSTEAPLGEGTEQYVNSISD
As usually defined, the inhibition is the change of the read-out against control, counted positive when it falls. Consider `CN(C)CCCNC(=O)c1cc(C(=O)Cc2ccc(Cl)cc2)c[nH]1`, for which the inhibition is -9.62%.

For `Cc1ccc(-n2ncc3c(Nc4cccc(C(=O)O)c4)ncnc32)cc1`, the inhibition is 97.4% (active).

Take `O=C(NCc1ccccc1CN1CCCC1)c1cccc(S(=O)(=O)Nc2ccc(F)cc2)c1`: the inhibition was 18.3%.

As to `Cc1oc(-c2ccccc2Cl)[n+]([O-])c1C`, the inhibition was -2.99%.

For the molecule `CCOc1ccccc1NC(=O)Cn1nnc(C(=O)NCc2cccs2)c1N`, the inhibition is 10.8%.

With `COc1ccc(C(=O)Nc2cccc(NC(=O)c3ccc(OC)cc3OC)n2)c(OC)c1`, the inhibition was -18%.

`O=C(Nc1ccccc1)c1ccc2c(c1)OCO2`: the inhibition is 85.1% (active).

As to `Cc1cnc(NC(=O)C2CCCC2)s1`, the inhibition is 8.65%.

`CCC(CO)Oc1cc(NCc2ccccc2)c2ncn(C3CCCC3)c2c1` (stereo unspecified): the inhibition is 1.75%.

For the molecule `CSc1ccc(/C=N/NC(=O)c2cccc(Cl)c2)cc1`, the inhibition is 94.4% (active).

For the molecule `CCCCCc1ccc(-c2ccc(C(=O)O)cc2)nc1`, the inhibition is 95.9% (active).

Consider `COc1cccc(-c2nc3cc(C)ccc3o2)c1`, for which the inhibition is 97.8% (active).

`COC(=O)c1scc(S(=O)(=O)C(C)(C)C)c1-n1cccc1`: the inhibition is -3.91%.

For the molecule `Cc1cc(C(=O)N/N=C/c2ccc(N3CCOCC3)cc2)c(C)o1`, the inhibition was 84.3% (active).

`Cc1cccc(OCCC(=O)Nc2ccccc2C(N)=O)c1`: the inhibition is -32.4%.

Regarding `O=[N+]([O-])c1ccc2nc(-c3ccccn3)[nH]c2c1`, the inhibition was 55.5% (active).

Turning to `CCOc1cc(CNCc2ccccn2)ccc1OCC(=O)NC(C)(C)C`, the inhibition was 4.74%.

With `O=C(c1ccc2ccccc2n1)N1CCN(c2ccccc2Cl)CC1`, the inhibition was 5.78%.

Consider `O=C(/C=C/c1ccco1)Nc1ccc(Oc2ccccc2)cc1`, for which the inhibition is 80.1% (active).

In the case of `O=C(O)CC(c1ccccc1F)N1Cc2ccccc2C1=O` (stereo unspecified), the inhibition is -11.5%.

As for `CCOC(=O)/C(C#N)=C/c1ccc(N2CCN(Cc3ccccc3)CC2)cc1`, the inhibition was -1.35%.

On to `CCCN1C(=O)C(Cc2nc3ccccc3c(=O)n2-c2ccccc2)c2cc(C)ccc21` (stereo unspecified), for which the inhibition is -13.2%.

Turning to `O=c1/c(=C/c2ccc(CNS(=O)(=O)c3ccccc3)o2)sc2n1CCN=2`, the inhibition was 3.24%.

Turning to `O=[N+]([O-])c1cccc(C2=NCCS2)c1`, the inhibition is -2.08%.

Regarding `COc1cc2c3c(c1)/C(=C1/SC(=S)NC1=O)C(=O)N3C(C)(C)C=C2C`, the inhibition was 24.2%.

With `CCc1ccc(NC(=O)CN2C(=O)CSC2=O)cc1`, the inhibition is 3.31%.

Regarding `O=C1COc2ccc(S(=O)(=O)Nc3ccc(OC(F)(F)F)cc3)cc2N1`, the inhibition is -6.08%.

With `COc1ccc(/C=C2\CCc3ccccc3C2=O)c(OC)c1OC`, the inhibition was -14.7%.

In the case of `Cc1ccc(S(=O)(=O)N(c2cccc(C)c2)C2CCS(=O)(=O)C2)cc1` (stereo unspecified), the inhibition was 7.06%.

As to `O=C(OCc1ccc(Br)cc1)c1cccc(-c2nnc(-c3ccccc3)o2)c1`, the inhibition was -4%.

Consider `Cc1cc2c(=O)n(C)c(SCC(=O)c3cc4ccccc4o3)nc2s1`, for which the inhibition is 15.6%.

Regarding `CCC(C)Cn1c(O)cc2nn(-c3nc4ccccc4s3)c(=O)c-2c1C` (stereo unspecified), the inhibition was -3.5%.

As for `COc1ccc(CNC(=O)COC(=O)c2c(C)nn(-c3ccccc3)c2C)cc1OC`, the inhibition is -8.11%.

With `Cc1ccnc(NC(=O)CNC(=O)c2ccccc2)c1`, the inhibition was 6.25%.

As for `CC(=O)O[C@H]1c2ccccc2-c2ccccc2[C@@H]1OC(C)=O`, the inhibition is 8.21%.

For the molecule `O=C(c1ccccc1)N1N=C(c2ccccc2O)CC1c1ccc(Br)cc1` (stereo unspecified), the inhibition is -41.6%.

On to `COc1ccc(-c2[nH]nc(-c3ccccc3)c2-c2nc3ccccc3[nH]2)cc1`, for which the inhibition was -1.01%.

`Cn1c(-c2ccco2)nc2cc3ccccc3cc21`: the inhibition was 98.6% (active).

For `Cc1cc(Nc2ccc(Br)cc2)nc2ccccc12`, the inhibition was 0.575%.

Turning to `O=C(Nc1nnc(S(=O)(=O)N2CCOCC2)s1)c1cccc(Br)c1`, the inhibition was 21.8%.

Turning to `Cc1sc2ncn(CC(=O)NCCCC(=O)NCc3ccc(F)cc3)c(=O)c2c1C`, the inhibition is -35.1%.

Take `COC(=O)c1sc(NC(=S)NC(=O)c2ccc(C)cc2)nc1C`: the inhibition was -20%.

Regarding `COc1cccc(C(=O)Nc2ccc(N3CCCC3)cc2)c1`, the inhibition was 97.6% (active).

As to `Cc1cccc(C)c1NC(=O)CNC(=O)c1ccc2c(c1)OCCO2`, the inhibition was -7.93%.

As for `COc1ccc(COC(=O)c2n[nH]c3ccccc23)cc1F`, the inhibition is -5.01%.

As to `CCN(CC)S(=O)(=O)c1ccc(N2CC(C(=O)NCc3cccnc3)CC2=O)cc1` (stereo unspecified), the inhibition is -2.04%.

Turning to `Cc1ccc(C23CC4CC(CC(C(=O)NCC(=O)O)(C4)C2)C3)cc1`, the inhibition was -30.4%.

Consider `COCCNc1nnc(SCC(=O)NNC(=O)c2ccco2)s1`, for which the inhibition is 0.175%.

On to `CCCn1c(CCNc2nc(-c3ccc(OC)cc3)cs2)nc2ccccc21`, for which the inhibition is 1.04%.

`COc1cc(SC)ccc1C(=O)N(Cc1ccccc1)c1ccccc1`: the inhibition was -10.9%.

Consider `CC(C)C(=O)NC(NC(=S)NC1CCS(=O)(=O)C1)C(Cl)(Cl)Cl` (stereo unspecified), for which the inhibition is -19.9%.

As for `Cc1cc(C)nc(NC(=O)c2cccc([N+](=O)[O-])c2)c1`, the inhibition was -34.1%.

Regarding `O=C(Nc1ccc(C(=O)O)c(O)c1)c1ccccc1`, the inhibition was 83.4% (active).

As for `Cc1nn(CC(=O)NC2CCCCC2)c(=O)c2cccn12`, the inhibition was 9.49%.

With `CC(C(=O)NC1CCCCC1)N1C(=O)c2cccc3cccc1c23` (stereo unspecified), the inhibition is -3.48%.

Consider `CC1(C)CC(=O)c2c(n(S(=O)(=O)c3ccccc3)c3ccc(NS(=O)(=O)c4ccccc4)cc23)C1`, for which the inhibition is 6.92%.

Turning to `CCOc1ncccc1C(=O)Nc1ccc(S(=O)(=O)Nc2nc(C)cc(C)n2)cc1`, the inhibition is -19.1%.

Consider `COc1cc(NC(=O)CSc2ccc(-c3cccnc3)nn2)cc(OC)c1`, for which the inhibition is 4.11%.

Regarding `CC(C)[C@H](NC(=O)N1CC(=O)Nc2ccccc21)C(=O)N[C@@H](Cc1c[nH]c2ccccc12)C(=O)O`, the inhibition is -5.26%.

Turning to `CCC(CO)Oc1cc(NC(=O)c2cccc3ccccc23)c2ncn(C(C)C)c2c1` (stereo unspecified), the inhibition is -4.87%.

Consider `O=C(Cc1nc2ccccc2[nH]c1=O)c1ccc(Cl)cc1`, for which the inhibition was 50.3% (active).

For the molecule `O=C(NC1CC1)C1CCCN(C(=O)NC2CCCCC2)C1` (stereo unspecified), the inhibition is -5.19%.

For the molecule `O=[N+]([O-])c1ccc(N/N=C/c2ccccc2)cc1`, the inhibition is 0.552%.

For `COc1ccc(/C=N/OCc2ccccc2C#N)c(OC)c1`, the inhibition was -10.3%.

Turning to `CC(=O)N(C1=C(Cl)C(=O)c2ccccc2C1=O)c1ccc(C(=O)O)cc1`, the inhibition is 81.4% (active).

On to `Brc1ccc2nc(N3CCCC3)sc2c1`, for which the inhibition is 75.4% (active).

Take `COc1cccc(-c2ccc3c(c2)S(=O)(=O)c2cccc(C(=O)O)c2C3=O)c1OC`: the inhibition was -1.89%.

As to `COc1cccc(C(=O)Nc2ccc(NC(=O)c3ccco3)cn2)c1`, the inhibition was 64.1% (active).

For the molecule `O=C(NN=Cc1ccc(N2CCOCC2)cc1)c1cc2ccccc2cc1O`, the inhibition was -12.9%.

For the molecule `CN(C)/C=C(\C#N)C(=O)c1cccnc1Oc1cccc(F)c1`, the inhibition is -2.99%.

Turning to `CCC(CO)Oc1cc(NC(=O)c2ccc(Cl)cc2)c2ncn(C(C)C)c2c1` (stereo unspecified), the inhibition was -20.3%.

In the case of `COc1ccc(OC)c(C(=O)c2coc3ccc(OC)cc23)c1`, the inhibition was -18.1%.

Turning to `Cn1c(NC(=O)c2ccccc2)nc2ccccc21`, the inhibition is 75.7% (active).

As for `O=c1ccc(S(=O)(=O)N2CCCC2)cn1Cc1nc(-c2ccccc2)no1`, the inhibition is -10.4%.

With `O=S(=O)(c1cnccc1N1CCN(/N=C/c2ccc(Br)cc2)CC1)N1CCCCC1`, the inhibition was -13.3%.

Turning to `O=C(c1ccco1)N1CCN(C(=O)c2cc(-c3ccccc3F)no2)CC1`, the inhibition was 4.97%.

Consider `Cc1ccc(S(=O)(=O)Nc2nc3ccccc3nc2N2CCc3ccccc3C2)cc1`, for which the inhibition was 72.3% (active).

Consider `O=C(Nc1ccncc1)c1ccccc1[N+](=O)[O-]`, for which the inhibition was -15.3%.

`Clc1ccc(COn2c(-c3ccc(Cl)cc3Cl)nc3ncccc32)cc1`: the inhibition was 3.31%.

For `O=C(Nc1nnc(C2CC2)s1)c1ccccn1`, the inhibition is 69.2% (active).

With `O=C(/C(=C/c1cccc(Cl)c1)c1nc2ccccc2[nH]1)c1ccccc1`, the inhibition is -2.12%.

Regarding `N/C(=N\OC(=O)c1cc(-c2ccccc2)nc2ccccc12)c1ccncc1`, the inhibition was -23.3%.

`COc1cccc(NC(=O)CN(C)CC(=O)Nc2ccc3c(c2)CCC3)c1`: the inhibition is -11.1%.

For `Cc1ccc(NC(=O)CSCC(=O)Nc2sccc2C#N)cc1`, the inhibition is 0.055%.

On to `CCOC(=O)c1cc(C)sc1NC(=O)C1CCC1`, for which the inhibition was -29.2%.

In the case of `C=CCOc1ccc(/C=C2\SC(=S)N(CCC(=O)O)C2=O)cc1`, the inhibition is 100% (active).

Consider `COc1ccc(C(C)NC(=S)NC2CCCCC2)cc1OC` (stereo unspecified), for which the inhibition is -13.2%.

On to `CC(C)(CNC(=O)c1ccc(Cl)c(S(=O)(=O)N2CCc3ccccc3C2)c1)N1CCOCC1`, for which the inhibition is -0.183%.

Regarding `COc1ccc2nc(NC(=O)[C@@H]3CCCN3C(=O)c3cccs3)sc2c1`, the inhibition is 4.51%.

As for `Cc1nc(NC(CC(C)C)C(=O)O)c2nc(C)oc2n1` (stereo unspecified), the inhibition was 7.07%.

As to `COc1ccc(C(=O)OCC(=O)c2cc(C)n(CC3CCCO3)c2C)cc1[N+](=O)[O-]` (stereo unspecified), the inhibition was -1.02%.

Regarding `Cc1nnc(Nc2ccccc2F)s1`, the inhibition is 8.06%.

With `COc1ccc(NC(=O)C2CCCN(S(=O)(=O)c3cccc4cccnc34)C2)cc1` (stereo unspecified), the inhibition is -2.53%.

Consider `Cc1ccc(S(=O)(=O)N(C)CC(=O)OCC(=O)N2CC(=O)Nc3ccccc32)cc1`, for which the inhibition is -8.14%.

With `C/C(=N\NC(=O)CNC(=O)C(c1ccccc1)c1ccccc1)c1ccc(C)cc1`, the inhibition is 7.95%.

Take `CC1CCC(NC(=O)CNC(=O)c2ccc3ccccc3c2)CC1` (stereo unspecified): the inhibition was -5.64%.
